Source: PubChem BioAssay (Tox21)
Results filed as inconclusive are left out. Active and inactive are the calls of the source. Unless noted, calls come from the whole dose curve; as a rule, active = well fitted curve in the direction sought with a large enough effect in the repeat runs; inconclusive = weak or mixed curves; inactive = no such curve, though single readings can be large; an effect the other way counts as inactive or inconclusive.

How the values were obtained:
[1] = qHTS RealTime-Glo MT Cell Viability Assay in HEK293 cells - 0 hour (AID 1224880); note: top concentration of the series differs between compounds; nearly all actives have a fitted effect of over 45% in size
Method in brief: (§1)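 Nonlytic bioluminescent viability monitoring. HEK293 at 600 cells/well with reagent; 5 h settle; compound transfer by pintool; plates held at 37 C and read at set time points.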

[2] = A CellTox Green Cytotoxicity Assay to monitor cytotoxicity in HEK293 cells - 32 hour (AID 1224881); note: nearly all actives have a fitted effect of over 40% in size
Method in brief: (§2)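 Cytotoxicity was tracked continuously in HEK293 cells by a DNA-binding dye excluded from viable cells. Compounds were transferred in DMSO 5 h after seeding; fluorescence was recorded at intervals up to 40 h.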

[3] = A CellTox Green Cytotoxicity Assay to monitor cytotoxicity in HepG2 cells - 0 hour (AID 1224882); note: nearly all actives have a fitted effect of over 35% in size
Method in brief: (§3)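 Real-time, homogeneous cytotoxicity readout: dead-cell DNA staining by CellTox Green in HepG2 monolayers, fluorescence measured at timed intervals up to 40 h of continuous compound exposure.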

[4] = A CellTox Green Cytotoxicity Assay to monitor cytotoxicity in HEK293 cells - 8 hour (AID 1224884); note: nearly all actives have a fitted effect of over 35% in size
Method in brief: as §2

[5] = qHTS RealTime-Glo MT Cell Viability Assay in HepG2 cells - 16 hour (AID 1224885); note: nearly all actives have a fitted effect of over 50% in size
Method in brief: (§4)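 HepG2 cells (600/well) were dispensed with RealTime-Glo reagents, incubated 5 h at 37 °C, then treated with compounds in DMSO for up to 40 h. Nonlytic NanoLuc luminescence reflecting viable cells was read at each stated time point.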

[6] = qHTS RealTime-Glo MT Cell Viability Assay in HEK293 cells - 8 hour (AID 1224887); note: top concentration of the series differs between compounds; nearly all actives have a fitted effect of over 50% in size
Method in brief: as §1

[7] = A CellTox Green Cytotoxicity Assay to monitor cytotoxicity in HEK293 cells - 16 hour (AID 1224888); note: nearly all actives have a fitted effect of over 35% in size
Method in brief: as §2

[8] = qHTS RealTime-Glo MT Cell Viability Assay in HepG2 cells - 0 hour (AID 1224889); note: nearly all actives have a fitted effect of over 50% in size
Method in brief: as §4

[9] = A CellTox Green Cytotoxicity Assay to monitor cytotoxicity in HepG2 cells - 8 hour (AID 1224890); note: nearly all actives have a fitted effect of over 45% in size
Method in brief: as §3

[10] = qHTS assay to identify small molecule antagonists of the estrogen receptor alpha (ER-alpha) signaling pathway using the BG1 cell line in the presence of 0.1 nM 17-beta-estradiol - cell viability counter screen (AID 1259241); note: nearly all actives have a fitted effect of over 40% in size
Method in brief: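 VM7Luc4E2 cells (endogenous full-length ER-alpha, 4xERE-luciferase), cultured 5 days in charcoal-stripped serum, exposed to compounds with 0.1 nM 17beta-estradiol (final) for 22 hr at 37C. Viability read in same wells as live-cell protease fluorescence after 30 min.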

[11] = qHTS assay to identify small molecule antagonists of the androgen receptor (AR) signaling pathway using the MDA cell line in the presence of 0.5 nM R1881 - cell viability counter screen (AID 1259242); note: nearly all actives have a fitted effect of over 45% in size
Method in brief: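 Cytotoxicity toward MDA-kb2 cells is measured by CellTiter-Fluor live-cell protease fluorescence after 16 hr compound exposure at 37C in the presence of 0.5 nM R1881 stimulator.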

[12] = molecular target: Estrogen receptor (Homo sapiens) (UniProt P03372); assay: qHTS assay to identify small molecule antagonists of the estrogen receptor alpha (ER-alpha) signaling pathway using the BG1 cell line in the presence of 0.1 nM 17-beta-estradiol (AID 1259244); note: nearly all actives have a fitted effect of over 50% in size
Sequence of Estrogen receptor (Homo sapiens) (P03372 whole entry, looked up): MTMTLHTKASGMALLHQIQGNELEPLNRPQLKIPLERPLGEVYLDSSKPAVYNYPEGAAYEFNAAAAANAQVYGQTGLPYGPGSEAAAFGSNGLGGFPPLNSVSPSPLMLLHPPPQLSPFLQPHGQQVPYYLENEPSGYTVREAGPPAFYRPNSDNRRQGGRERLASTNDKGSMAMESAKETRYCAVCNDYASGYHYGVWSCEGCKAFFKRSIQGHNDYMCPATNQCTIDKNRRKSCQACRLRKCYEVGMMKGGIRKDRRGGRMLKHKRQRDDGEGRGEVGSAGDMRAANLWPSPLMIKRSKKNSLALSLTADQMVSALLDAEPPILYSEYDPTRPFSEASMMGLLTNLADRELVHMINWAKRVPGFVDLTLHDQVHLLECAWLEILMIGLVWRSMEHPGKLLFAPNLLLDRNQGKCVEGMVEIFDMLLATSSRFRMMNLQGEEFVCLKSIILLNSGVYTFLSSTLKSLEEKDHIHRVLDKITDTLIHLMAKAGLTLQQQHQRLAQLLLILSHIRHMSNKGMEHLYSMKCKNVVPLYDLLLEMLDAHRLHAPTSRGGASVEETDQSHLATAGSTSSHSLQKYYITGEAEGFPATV
Method in brief: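 After 5 days in hormone-depleted medium (charcoal-stripped serum, no phenol red), VM7Luc4E2 cells were seeded, incubated 24 h, then co-treated with compound and 0.1 nM (final) estradiol for 22 h before luminescence detection.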

[13] = qHTS assay to identify small molecule HDAC inhibitors (AID 1259364); note: top concentration of the series differs between compounds; nearly all actives have a fitted effect of over 45% in size
Method in brief: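 Homogeneous cell-based luminescent assay of endogenous class I/II HDAC activity; HCT-116 cells, 2 h compound exposure, 30 min HDAC-Glo development at RT.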

[14] = qHTS assay to identify small molecule HDAC inhibitors - cell viability counter screen (AID 1259365)
Method in brief: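 Wild-type HCT-116 cells, 1,500/well, cultured overnight, then compound-treated 2 h at 37 C. Viability measured as ATP luminescence with CellTiter-Glo after 30 min at room temperature.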

[15] = qHTS assay to identify small molecule agonists of the sonic hedgehog signaling (Shh) pathway - cell viability counter screen (AID 1259366); note: nearly all actives have a fitted effect of over 50% in size
Method in brief: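 NIH/3T3-derived Gli1-Luc reporter cells, 2,000 per well, received compound after 4 h and were treated about 23 h at 37C. Viability measured in the same wells by CellTiter-Fluor fluorescence after 1 h.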

[16] = qHTS assay to identify small molecule antagonists of the sonic hedgehog signaling (Shh) pathway - cell viability counter screen (AID 1259367); note: nearly all actives have a fitted effect of over 55% in size
Method in brief: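 Using CellTiter-Fluor, viability of Gli1-Luc reporter 3T3 cells is read by fluorescence in the wells used for the Shh luciferase assay. Treatment lasts 23 hr with conditioned medium, then reagent 1 hr at 37C.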

[17] = A CellTox Green Cytotoxicity Assay to monitor cytotoxicity in HepG2 cells - 32 hour (AID 1224883); note: nearly all actives have a fitted effect of over 50% in size
Method in brief: as §3

[18] = qHTS RealTime-Glo MT Cell Viability Assay in HEK293 cells - 24 hour (AID 1224886)
Method in brief: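 HEK293 cells seeded with NanoLuc/prosubstrate reagent, rested 5 h at 37 C, then dosed and kept at 37 C up to 40 h. Nonlytic real-time luminescence from viable cells read at 0, 8, 16, 24, 32 and 40 h.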

[19] = qHTS assay to identify small molecule phospholipidosis (PLD) inducers (AID 1259344; active = well fitted curve in the direction sought with a large enough effect; an effect the other way counts as inactive or inconclusive)
Method in brief: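 Fluorescent phospholipid staining (LipidTOX Red) measured by automated microscopy in fixed HepG2 cells after 24 h treatment; nuclei counterstained with Hoechst 33342; amiodarone as reference inducer.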
% is set by controls: 0 for no effect and ±100 for the full control effect.

CC(=O)NNC(C)=O
inactive: Potency [1] | Potency [2] | Potency [3] | Potency [4] | Potency [5] | Potency [6] | Potency [7] | Potency [8] | Potency [9] | Potency [10] | Potency [11] | Potency [12] | Potency [13] | Potency [14] | Potency [15] | Potency [16]

O=CNNC=O
inactive: Potency [1] | Potency [2] | Potency [17] | Potency [4] | Potency [5] | Potency [18] | Potency [6] | Potency [7] | Potency [8] | Potency [9] | Potency [10] | Potency [11] | Potency [12] | Potency [13] | Potency [14] | Potency [15] | Potency [16]

CCN(CC)CC(=O)Nc1c(C)cccc1C(=O)OC
inactive: Potency [1] | Potency [2] | Potency [17] | Potency [4] | Potency [5] | Potency [18] | Potency [7] | Potency [8] | Potency [9] | Potency [10] | Potency [11] | Potency [12] | Potency [13] | Potency [14] | Potency [15] | Potency [16]

c1ccc2sc(SSc3nc4ccccc4s3)nc2c1
inactive: activity change, negative = cytotoxicity [1] -1.35% [at 15.8 µM] | cytotoxicity increase [2] 13.3% [at 15.8 µM] | cytotoxicity increase [17] 4.1% [at 15.8 µM] | cytotoxicity increase [4] 3.51% [at 15.8 µM] | activity change, negative = cytotoxic [5] 5.08% [at 15.8 µM] | activity change, negative = cytotoxicity [18] 4.46% [at 15.8 µM] | activity change, negative = cytotoxicity [6] 0.0342% [at 15.8 µM] | activity change [7] 10.5% [at 15.8 µM, hits give high values] | activity change, negative = cytotoxicity [8] 0.525% [at 15.8 µM] | cytotoxicity increase [9] 0.594% [at 15.8 µM] | activity change, negative = cytotoxicity [10] 8.69% [at 19 µM] | viability change, negative = cytotoxic [11] 8.85% [at 19 µM] | Potency [19] | activity change, negative = inhibition [13] -21.4% [at 19 µM] | activity change, negative = cytotoxicity [14] 0.0537% [at 19 µM] | viability change, negative = cytotoxic [15] 21.7% [at 19 µM] | viability change, negative = cytotoxic [16] 7.43% [at 19 µM]

CCCCCCC(O)CCOC(C)=O (centres undefined)
inactive: Potency [1] | Potency [2] | Potency [17] | Potency [4] | Potency [5] | Potency [18] | Potency [6] | Potency [7] | Potency [8] | Potency [9] | Potency [10] | Potency [11] | Potency [13] | Potency [14] | Potency [15] | Potency [16]

N[C@@H](Cc1cc(I)c(O)c(I)c1)C(=O)O
inactive: Potency [1] | Potency [2] | Potency [3] | Potency [4] | Potency [5] | Potency [7] | Potency [8] | Potency [9] | Potency [10] | Potency [11] | Potency [12] | Potency [19] | Potency [13] | Potency [14] | Potency [15] | Potency [16]

CC(C)N=C=NC(C)C
inactive: Potency [1] | Potency [2] | Potency [17] | Potency [4] | Potency [5] | Potency [18] | Potency [6] | Potency [7] | Potency [8] | Potency [9] | Potency [10] | Potency [11] | Potency [12] | Potency [14] | Potency [15] | Potency [16]

CC(C)OC(=O)c1ccccc1C(=O)OC(C)C
inactive: Potency [1] | Potency [2] | Potency [17] | Potency [4] | Potency [5] | Potency [18] | Potency [7] | Potency [8] | Potency [9] | Potency [10] | Potency [11] | Potency [13] | Potency [14] | Potency [15] | Potency [16]
